In the library only some 7.9% were active in any assay of this set; here they are far more common.
SW480 rerep: induces DNA re-replication in SW480 colon adenocarcinoma cells; Potency, µM (titrated, usually from 46.1 µM), usual class: activators; hit rate 1.8% among 340,000; SW480 DNA re-replication, Hoechst DNA content imaging, 48 h; further: nearly all actives have a fitted effect of over 55% in size
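First, 250 cells per well were seeded. Next, compound or vehicle (23 nL) was pinned in, plates sat 48 hr at 37 C. Finally Hoechst was added for 40 min before fluorescence scanning.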
KB-3-1 cytotox: KB-3-1 parental cell cytotoxicity | hit rate 1.4% among 400,000 | KB-3-1 viability, CellTiter-Glo ATP luminescence, 72 h | Potency, µM (top dose mostly 46.1 µM), hits mostly cytotoxic; further: nearly all actives have a fitted effect of over 60% in size
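Cytotoxicity in the drug-sensitive parental line KB-3-1 was scored as loss of CellTiter-Glo luminescence following 72 h incubation with compound. Values come from curve fitting of normalized concentration-response data.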
HT1080NT lethal: kills 2HG-producing HT-1080-NT fibrosarcoma cells; HT-1080-NT fibrosarcoma viability, CellTiter-Glo ATP luminescence, 48 h; Potency, µM (doses to about 46.1 µM), most hits filed as cytotoxic; hit rate 1.6% among 360,000;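 further: NT is the 2HG producing partner of a matched IDH1 knockdown line; nearly all actives have a fitted effect of over 55% in size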
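A 48-hour cytotoxicity screen used HT-1080-NT cells plated 2 hours before compound delivery. ATP-based CellTiter-Glo luminescence measured viability, normalized to DMSO and no-cell controls.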
MCF10A rerep: induces DNA re-replication in MCF 10a normal breast cells; MCF 10A DNA re-replication, Hoechst nuclear intensity, 48 h; hit rate 2.9% among 350,000; Potency, µM (series often up to 46.1 µM), usual class: activators; further: nearly all actives have a fitted effect of over 50% in size
KB-V1 cytotox: KB-V1 MDR subline cytotoxicity. KB-V1 MDR cells viability, CellTiter-Glo, 72 h. Potency, µM (doses to about 46.1 µM), most hits filed as cytotoxic. hit rate 3.4% among 400,000. AID 1347076; further: nearly all actives have a fitted effect of over 60% in size
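Cells of the MDR subline KB-V1 are plated, dosed with compound at multiple concentrations, and incubated 72 h at 37 degrees C; CellTiter-Glo is then added and luminescence read after 10 min.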
HT1080 IDH1KD tx: HT-1080 IDH1 knockdown cell toxicity (counter line); Potency, µM (titrated, usually from 46.1 µM), hits mostly cytotoxic; HT-1080 IDH1 knockdown viability, ATP luminescence, 48 h; hit rate 2% among 360,000; AID 686971
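In this qHTS, HT-1080 cells depleted of IDH1 are exposed for 48 h at 37 °C to compound titrations. Toxicity is scored from CellTiter-Glo luminescence, with DMSO as full viability and medium alone as none.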
Each line names hits and unclear results; the compound was inactive in the other large screens; ! = a repeat was not active. The call rests on the fitted dose curve; in most records, active means well fitted curve in the direction sought with a large enough effect; inconclusive means small, poorly fitted or top-dose-only effect, or another doubt; inactive means no such curve, though single readings can be large; an effect the other way counts as inactive or inconclusive.

Cc1cccc(NC(=O)C(c2cccc([N+](=O)[O-])c2)N2CCCCC2)c1 (configuration not stated)	KB-V1 cytotox 15µM
COc1ccc(-n2c(-c3cc(-c4ccccc4)sc3N)n[nH]c2=S)cc1	KB-3-1 cytotox inconclusive, HT1080NT lethal 16µM, HT1080 IDH1KD tx inconclusive
Cc1noc(C)c1CSc1nc2ccccc2c(=O)n1-c1ccc(Cl)cc1	SW480 rerep inconclusive, KB-3-1 cytotox inconclusive, HT1080NT lethal 10µM, MCF10A rerep inconclusive, KB-V1 cytotox 23.1µM, HT1080 IDH1KD tx 7.08µM
CCNC(=S)NNC(=O)c1csc(CC)c1	KB-3-1 cytotox inconclusive
Nc1ncnc2c1ncn2C1O[C@H](CO)[C@@H](O)[C@@H]1O (some centres not stated)	none
O=C(NC1CCCC1)C(c1ccncc1)N(C(=O)c1csnn1)c1ccc(Cl)cc1 (configuration not stated)	none
CCc1ccccc1NC(=O)CN1CCN(C(=O)CNC(=O)Cc2cccc3ccccc23)CC1	KB-3-1 cytotox inconclusive, KB-V1 cytotox inconclusive
Cc1ccc(NC(=O)Cn2cccc2C2=NC(c3ccccc3)CO2)cc1C (configuration not stated)	SW480 rerep inconclusive, KB-3-1 cytotox inconclusive, MCF10A rerep inconclusive, KB-V1 cytotox 14.6µM
O=C(CCCCCn1c(=S)[nH]c2ccc(N3CCOCC3)cc2c1=O)NCc1cccc(Cl)c1	SW480 rerep inconclusive, MCF10A rerep 16µM
Cc1ccc(S(=O)(=O)Oc2cccc(N3C(=O)C4CC=CCC4C3=O)c2)cc1 (configuration not stated)	SW480 rerep inconclusive
COCCN(Cc1cc2cc(C)cc(C)c2nc1Cl)C(=O)Nc1ccccc1	SW480 rerep inconclusive, KB-3-1 cytotox inconclusive, HT1080NT lethal 10µM, KB-V1 cytotox 5.8µM, HT1080 IDH1KD tx 7.08µM
CN(C(=O)C12CC3CC(CC(C3)C1)C2)C1CCS(=O)(=O)C1 (configuration not stated)	none
CC1CCCN(CC(=O)Nc2ccc(S(=O)(=O)N3CCCCCC3)cc2)C1 (configuration not stated)	HT1080NT lethal 22µM, MCF10A rerep inconclusive, KB-V1 cytotox inconclusive, HT1080 IDH1KD tx inconclusive
Cc1ccc(NC(NC(=O)c2ccccn2)C(Cl)(Cl)Cl)cc1 (configuration not stated)	KB-V1 cytotox inconclusive
CCNC(=O)C(CCSC)NS(=O)(=O)c1ccc(C)cc1 (configuration not stated)	none
Cc1nc(N)c(C#N)c(-c2ccc3c(c2)OCO3)c1C	MCF10A rerep inconclusive
Cc1cc(/C=C(/C#N)C(=O)O)c(C)n1CCC(C)C	MCF10A rerep inconclusive
N#Cc1c(N)n(C2OC(CO)C(O)C2O)c2ncnc(N)c12 (configuration not stated)	SW480 rerep inconclusive, KB-3-1 cytotox 0.23µM, HT1080NT lethal 1.3µM, MCF10A rerep 0.23µM, KB-V1 cytotox 0.21µM, HT1080 IDH1KD tx 0.52µM
CN(CCCNC(=O)c1cccn2c(=O)c3ccccc3nc12)Cc1ccccc1	SW480 rerep inconclusive, KB-3-1 cytotox inconclusive, HT1080NT lethal inconclusive, MCF10A rerep inconclusive, KB-V1 cytotox inconclusive, HT1080 IDH1KD tx 20µM
COC(=O)C(NC(=O)CCC(=O)NC(C(=O)OC)c1ccccc1)c1ccccc1 (configuration not stated)	none
COc1ccc(S(=O)(=O)NCCOc2ccccc2)cc1OC	KB-V1 cytotox inconclusive
CC1COCC(C)N1C1=C(Cl)C(=O)c2ccccc2C1=O (configuration not stated)	SW480 rerep inconclusive, KB-3-1 cytotox inconclusive, MCF10A rerep inconclusive, KB-V1 cytotox inconclusive, HT1080 IDH1KD tx 18µM
Cc1ccc(C)c(NC(=O)CSc2nnc([C@@H]3CCCN3C(=O)OC(C)(C)C)o2)c1	none
O=c1c(Cl)c(Cl)cnn1Cc1nnc(-c2ccc(Cl)cc2)o1	SW480 rerep 3.7µM, KB-3-1 cytotox inconclusive, HT1080NT lethal 16µM, MCF10A rerep 5.8µM, HT1080 IDH1KD tx 8.2µM
CCN(CC)S(=O)(=O)c1ccc(OC)c(NC(=O)c2cccc(C)c2[N+](=O)[O-])c1	none
COc1ccc2nc(N/C(N)=N/C(=S)Nc3ccccc3)nc(C)c2c1	KB-3-1 cytotox inconclusive, KB-V1 cytotox 9.2µM
CCCCCCCCn1c2c(c(=N)c3ccccc31)CCC2	KB-3-1 cytotox 3.3µM, HT1080NT lethal 23µM, MCF10A rerep inconclusive, HT1080 IDH1KD tx 9.2µM
C(C#CCCCCCCCCC[n+]1ccccc1)#CCCCCCCCCC[n+]1ccccc1	SW480 rerep inconclusive, KB-3-1 cytotox 3.66µM!, HT1080NT lethal 8.2µM, MCF10A rerep inconclusive, HT1080 IDH1KD tx 7.31µM
COc1ccc([C@H]2[C@H](C(=O)OC(C)(C)C)N3N=Cc4ccccc4C3C23C(=O)c2ccccc2C3=O)cc1OC (some centres not stated)	KB-V1 cytotox 8.2µM
CC(C)N(C)c1ncnc2c1ncn2[C@H]1CN(Cc2ccncc2)C[C@@H](CO)O1	none (no result: SW480 rerep, MCF10A rerep)
O=C(Cc1ccccc1[N+](=O)[O-])N/N=C/c1cccnc1	KB-V1 cytotox inconclusive
Cc1cc(N)ccc1N1CCCC1	KB-V1 cytotox inconclusive
CCOC(=O)C1(Cc2cccc(F)c2)CCN(Cc2cn(CC)nc2C)CC1	KB-V1 cytotox inconclusive
COc1cc(/C=N/NC(=O)c2cc(O)cc(O)c2)ccc1OC(=O)c1ccccc1	none
COC(=O)NC(=S)Nc1ccc(Oc2ccc(Cl)cc2)c(Cl)c1	HT1080NT lethal inconclusive
COCCN1CCN(c2cc(-c3ccccc3)nc3cc(-c4cccc(F)c4)nn23)CC1	SW480 rerep inconclusive, HT1080NT lethal inconclusive, MCF10A rerep 20.6µM, HT1080 IDH1KD tx inconclusive
COc1ccc(S(=O)(=O)Cc2ccc(C(=O)N3CCN(c4cc(C)ccc4C)CC3)o2)cc1	MCF10A rerep inconclusive, KB-V1 cytotox inconclusive
O=C(Nc1nnc(-c2cccs2)o1)c1cccc(Oc2ccccc2)c1	SW480 rerep inconclusive, HT1080NT lethal inconclusive, MCF10A rerep inconclusive, HT1080 IDH1KD tx inconclusive
Cn1c(CC(=O)NCCO)c(Sc2ccccc2)c2ccccc21	none
O=C(COc1ccc2ccccc2c1)NNC(=O)[C@@H]1CCCC[C@@H]1C(=O)O	none
COc1ccc(Br)cc1S(=O)(=O)n1ccnc1	none
COc1cccc(NC(=O)c2cnc[nH]2)c1	none
Cc1cccc(NC(=S)/N=C(\N)Nc2nc(C)c3ccc(C)cc3n2)c1	SW480 rerep 7.31µM, MCF10A rerep inconclusive, HT1080 IDH1KD tx inconclusive
O=C(Nc1ccccc1)Oc1ccc[nH]c1=O	HT1080NT lethal inconclusive, HT1080 IDH1KD tx inconclusive
Cc1c(NC(=O)/C=C/c2cn(-c3ccccc3)nc2-c2ccc(F)cc2)c(=O)n(-c2ccccc2)n1C	KB-3-1 cytotox inconclusive, MCF10A rerep 18µM
CCCCNc1cc(C)nc(NCc2ccccc2)n1	KB-3-1 cytotox 6.51µM, HT1080NT lethal 25.9µM, KB-V1 cytotox 5.8µM, HT1080 IDH1KD tx 23.1µM

High-throughput results: PubChem, National Center for Advancing Translational Sciences (NCATS)
